In PubChem BioAssay (NCI):
This is part of a sample that, as a whole, favours compounds with a hit. Of some 79,000 tested, about 15% had one in any assay. Activity calls are given as the source filed them. Cut-off read from the data, not from the text of the source: active = growth inhibition above about 70%; inactive = the rest.

Tests used:
[1] = NCI Yeast Anticancer Drug Screen. Data for the wt1 strain (AID 149);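 note: 0% = growth of vehicle-treated wt1 cultures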; details: S. cerevisiae wt1 strain (SPY 50644) growth inhibition, hits give high values
How it was run: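 wt1 strain grown with compound or vehicle; inhibition taken from the growth difference.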

[2] = NCI Yeast Anticancer Drug Screen. Data for the rad50EPP+ strain (AID 151);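 note: 0% = growth of vehicle-treated control cultures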; details: S. cerevisiae rad50 mutant strain, hits give high values
How it was run: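 Growth inhibition read against vehicle controls in rad50EPP+ yeast, a strain altered in DNA damage repair, after compound exposure.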

[3] = NCI Yeast Anticancer Drug Screen. Data for the mgt1 strain (AID 153); details: S. cerevisiae mgt1 mutant growth inhibition, hits give high values
How it was run: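 mgt1 yeast grown with test compound; read-out is growth inhibition versus vehicle-treated cultures.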

[4] = NCI Yeast Anticancer Drug Screen. Data for the rad50 strain (AID 155);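 note: 0% = growth of vehicle-only cultures of the same strain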; details: S. cerevisiae rad50 strain growth inhibition, hits give high values
How it was run: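 DNA repair mutant yeast, compound exposure, growth read-out; inhibition is taken relative to vehicle.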

[5] = NCI Yeast Anticancer Drug Screen. Data for the mec2-1 strain (AID 157); details: S. cerevisiae mec2-1 strain, hits give high values
How it was run: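 Yeast mec2-1 mutant treated with compound. Readout: growth inhibition vs vehicle controls.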

[6] = NCI Yeast Anticancer Drug Screen. Data for the rad14 strain (AID 159);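 note: 0% = growth of vehicle-treated control cultures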; details: S. cerevisiae rad14 strain growth inhibition, hits give high values
How it was run: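 DNA repair-defective yeast, compound-exposed; % growth inhibition derived by comparison with vehicle-treated controls.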

[7] = NCI Yeast Anticancer Drug Screen. Data for the sgs1 mgt1 strain (AID 161);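 note: 0% = growth of cultures given vehicle only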; details: S. cerevisiae sgs1 mgt1 strain, hits give high values
How it was run: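 Mutant yeast exposed to compound; growth scored against vehicle-only wells.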

[8] = NCI Yeast Anticancer Drug Screen. Data for the CLN2oe strain (AID 163);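 note: 0% = growth of vehicle-only control cultures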; details: S. cerevisiae CLN2oe strain, hits give high values
How it was run: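 Read-out: yeast growth inhibition, expressed relative to vehicle-only controls. The strain bears an engineered cell-cycle alteration.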

[9] = NCI Yeast Anticancer Drug Screen. Data for the cln2 rad14 strain (AID 165);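 note: 0% = growth equal to vehicle treated cultures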; details: S. cerevisiae cln2 rad14 strain, hits give high values
How it was run: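 cln2 rad14 yeast strain; compound exposure; growth inhibition read vs vehicle controls.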

[10] = NCI Yeast Anticancer Drug Screen. Data for the bub3 strain (AID 167); details: S. cerevisiae bub3 mutant strain, hits give high values
How it was run: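 In this screen, a yeast mutant lacking normal mitotic checkpoint function is challenged with compound. Relative growth versus vehicle gives the inhibition value.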

[11] = NCI Yeast Anticancer Drug Screen. Data for the wt2 strain (AID 169);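 note: 0% = growth of vehicle-treated yeast cultures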; details: S. cerevisiae wt2 strain growth inhibition, hits give high values
How it was run: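 Read-out: growth inhibition versus vehicle-treated control cultures after compound exposure of the yeast strain.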

[12] = NCI Yeast Anticancer Drug Screen. Data for the mlh1 strain (AID 171);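 note: 0% = growth of vehicle-treated control cultures of the same strain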; details: S. cerevisiae mlh1 strain growth inhibition, hits give high values
How it was run: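 Read-out: growth inhibition versus vehicle controls. Strain: engineered yeast with a defined DNA repair or cell cycle defect, compound-treated.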

[13] = NCI Yeast Anticancer Drug Screen. Data for the sgs1 strain (AID 173);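 note: 0% = growth of vehicle-only control cultures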; details: S. cerevisiae sgs1 mutant, hits give high values
How it was run: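 Read-out: yeast growth inhibition relative to vehicle controls, following compound exposure of a strain with a defined DNA repair/cell cycle alteration.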

[14] = NCI Yeast Anticancer Drug Screen. Data for the mlh1 rad18 strain (AID 175); details: S. cerevisiae mlh1 rad18 strain growth inhibition, hits give high values
How it was run: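 Yeast w/ defined DNA-repair lesions; compound exposure; growth vs vehicle controls → % inhibition.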

[15] = NCI Yeast Anticancer Drug Screen. Data for the rad18 strain (AID 177); details: S. cerevisiae rad18 mutant growth inhibition, hits give high values
How it was run: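 Readout: growth inhibition vs vehicle controls. Cells: genetically altered yeast strain, DNA repair defect.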

[16] = at 5.0 µM (retest, dose inferred, filed as 0.5)
[17] = at 50.0 µM (retest, dose inferred, filed as 5.0)

Measured: growth inhibition

c1c[nH]c(CN2CCN(Cc3ncc[nH]3)CC2)n1
inactive: [1]; at 1.2 µM -1% | [1]; at 3.7 µM 7% | [2]; at 1.2 µM -3% | [2]; at 3.7 µM 3% | [3]; at 1.2 µM -6% | [3]; at 3.7 µM 2% | [4]; at 1.2 µM 4% | [5]; at 1.2 µM -5% | [5]; at 3.7 µM -1% | [5]; [16] 26% | [6]; at 1.2 µM -4% | [6]; at 3.7 µM 18% | [7]; [16] 34% | [8]; at 1.2 µM -3% | [8]; at 3.7 µM 12% | [9]; [16] -69% | [10]; at 1.2 µM -6% | [10]; at 3.7 µM 27% | [10]; [16] 1% | [11]; at 1.2 µM -1% | [11]; at 3.7 µM 54% | [12]; at 1.2 µM -5% | [12]; at 3.7 µM 37% | [13]; at 1.2 µM -2% | [13]; at 3.7 µM 17% | [14]; [16] 46% | [15]; at 1.2 µM 0% | [15]; at 3.7 µM 64%
active: [1]; at 11.0 µM 97% | [1]; at 33.0 µM 98% | [1]; at 100.0 µM 99% | [2]; at 11.0 µM 92% | [2]; at 33.0 µM 97% | [2]; at 100.0 µM 98% | [3]; at 11.0 µM 96% | [3]; at 33.0 µM 97% | [3]; at 100.0 µM 99% | [4]; at 3.7 µM 93% | [4]; [16] 89% | [4]; at 11.0 µM 97% | [4]; at 33.0 µM 97% | [4]; [17] 99% | [4]; at 50.0 µM 97.4% | [4]; at 100.0 µM 98% | [5]; at 11.0 µM 94% | [5]; at 33.0 µM 98% | [5]; [17] 98% | [5]; at 50.0 µM 97.7% | [5]; at 100.0 µM 98% | [6]; at 11.0 µM 95% | [6]; at 33.0 µM 98% | [6]; at 100.0 µM 99% | [7]; [17] 99% | [7]; at 50.0 µM 98.5% | [8]; at 11.0 µM 96% | [8]; at 33.0 µM 98% | [8]; at 100.0 µM 98% | [9]; [17] 99% | [9]; at 50.0 µM 98.7% | [10]; at 11.0 µM 97% | [10]; at 33.0 µM 97% | [10]; [17] 99% | [10]; at 50.0 µM 97.8% | [10]; at 100.0 µM 98% | [11]; at 11.0 µM 98% | [11]; at 33.0 µM 99% | [11]; at 100.0 µM 99% | [12]; at 11.0 µM 97% | [12]; at 33.0 µM 98% | [12]; at 100.0 µM 99% | [13]; at 11.0 µM 96% | [13]; at 33.0 µM 98% | [13]; at 100.0 µM 99% | [14]; [17] 98% | [14]; at 50.0 µM 98% | [15]; at 11.0 µM 96% | [15]; at 33.0 µM 98% | [15]; at 100.0 µM 98%

CC(C)N(CCCNc1c2ccccc2nc2cccc([N+](=O)[O-])c12)C(C)C
inactive: [1]; at 1.2 µM 0% | [1]; at 3.7 µM 5% | [1]; at 11.0 µM 43% | [2]; at 1.2 µM 52% | [3]; at 1.2 µM -1% | [3]; at 3.7 µM 8% | [3]; at 11.0 µM 67% | [4]; at 1.2 µM 42% | [5]; at 1.2 µM 12% | [10]; at 1.2 µM -20% | [10]; at 3.7 µM -18% | [10]; [16] -10% | [10]; at 11.0 µM 17% | [10]; at 50.0 µM 33.5% | [11]; at 1.2 µM 1% | [11]; at 3.7 µM 14% | [11]; at 11.0 µM 68% | [12]; at 1.2 µM 6% | [12]; at 3.7 µM 14%
active: [1]; at 33.0 µM 94% | [1]; at 100.0 µM 98% | [2]; at 3.7 µM 86% | [2]; at 11.0 µM 93% | [2]; at 33.0 µM 95% | [2]; at 100.0 µM 96% | [3]; at 33.0 µM 97% | [3]; at 100.0 µM 99% | [4]; at 3.7 µM 82% | [4]; [16] 86% | [4]; at 11.0 µM 92% | [4]; at 33.0 µM 94% | [4]; [17] 98% | [4]; at 50.0 µM 92.8% | [4]; at 100.0 µM 97% | [5]; at 3.7 µM 76% | [5]; [16] 88% | [5]; at 11.0 µM 97% | [5]; at 33.0 µM 98% | [5]; [17] 99% | [5]; at 50.0 µM 94.5% | [5]; at 100.0 µM 99% | [6]; at 1.2 µM 93% | [6]; at 3.7 µM 98% | [6]; at 11.0 µM 99% | [6]; at 33.0 µM 99% | [6]; at 100.0 µM 99% | [7]; [16] 91% | [7]; [17] 98% | [7]; at 50.0 µM 94.5% | [9]; [16] 97% | [9]; [17] 98% | [9]; at 50.0 µM 95.7% | [10]; at 33.0 µM 90% | [10]; [17] 97% | [10]; at 100.0 µM 98% | [11]; at 33.0 µM 96% | [11]; at 100.0 µM 98% | [12]; at 11.0 µM 72% | [12]; at 33.0 µM 96% | [12]; at 100.0 µM 98% | [14]; [16] 93% | [14]; [17] 98% | [14]; at 50.0 µM 95.9% | [15]; at 1.2 µM 95% | [15]; at 3.7 µM 95% | [15]; at 11.0 µM 95% | [15]; at 33.0 µM 95% | [15]; at 100.0 µM 98%

CC1C(c2ccccc2)SC(=N)N1C (centres undefined)
inactive: [1]; at 1.2 µM -1% | [1]; at 3.7 µM -1% | [1]; at 11.0 µM -2% | [1]; at 33.0 µM -1% | [1]; at 100.0 µM -1% | [2]; at 1.2 µM -2% | [2]; at 3.7 µM -2% | [2]; at 11.0 µM -2% | [2]; at 33.0 µM 0% | [2]; at 100.0 µM -1% | [3]; at 1.2 µM -1% | [3]; at 3.7 µM 0% | [3]; at 11.0 µM 0% | [3]; at 33.0 µM -1% | [3]; at 100.0 µM -1% | [4]; at 1.2 µM -2% | [4]; at 3.7 µM -46% | [4]; [16] 0% | [4]; at 11.0 µM -55% | [4]; at 33.0 µM -4% | [4]; [17] 51% | [4]; at 50.0 µM -19.9% | [4]; at 100.0 µM -4% | [5]; at 1.2 µM 0% | [5]; at 3.7 µM -1% | [5]; [16] 6% | [5]; at 11.0 µM -1% | [5]; at 33.0 µM -1% | [5]; [17] 46% | [5]; at 50.0 µM -5.6% | [5]; at 100.0 µM -1% | [6]; at 1.2 µM 1% | [6]; at 3.7 µM 2% | [6]; at 11.0 µM 2% | [6]; at 33.0 µM 3% | [6]; at 100.0 µM 2% | [7]; [16] 12% | [7]; [17] 54% | [7]; at 50.0 µM -5.35% | [8]; at 1.2 µM 4% | [8]; at 3.7 µM 1% | [8]; at 11.0 µM 4% | [8]; at 33.0 µM 4% | [8]; at 100.0 µM -2% | [9]; [16] 1% | [9]; [17] 56% | [9]; at 50.0 µM 23.4% | [10]; at 1.2 µM -3% | [10]; at 3.7 µM -2% | [10]; [16] -2% | [10]; at 11.0 µM -3% | [10]; at 33.0 µM -3% | [10]; [17] -7% | [10]; at 50.0 µM -4.4% | [10]; at 100.0 µM 0% | [11]; at 1.2 µM 1% | [11]; at 3.7 µM 8% | [11]; at 11.0 µM 0% | [11]; at 33.0 µM 0% | [11]; at 100.0 µM 0% | [12]; at 1.2 µM -1% | [12]; at 3.7 µM -2% | [12]; at 11.0 µM 0% | [12]; at 33.0 µM -1% | [12]; at 100.0 µM -1% | [13]; at 1.2 µM -1% | [13]; at 3.7 µM 0% | [13]; at 11.0 µM 1% | [13]; at 33.0 µM 1% | [13]; at 100.0 µM 0% | [14]; [16] 6% | [14]; [17] 52% | [14]; at 50.0 µM -18.4% | [15]; at 1.2 µM -1% | [15]; at 3.7 µM 1% | [15]; at 11.0 µM -2% | [15]; at 33.0 µM -3% | [15]; at 100.0 µM -4%
